# Values joined by “and” are separate entries in the source; they are usually repeats but may differ in a detail not shown here. Equal values may be shown once. About 16,000 (7.3%) of roughly 220,000 compounds were called active. About 25% were inconclusive and are not listed. Only a selection was taken, and actives are over-represented in it overall. Values without a mark were called inactive. The call rests on the fitted dose curve; in most records, active means well fitted inhibition curve with a large enough effect (not every such curve was filed as active); inconclusive means small, poorly fitted or top-dose-only effect, or another doubt; inactive means no such curve, though single readings can be large or run the other way.
# Target: Aldehyde dehydrogenase 1A1 (Homo sapiens) (UniProt P00352)
# Sequence (P00352 whole entry, looked up): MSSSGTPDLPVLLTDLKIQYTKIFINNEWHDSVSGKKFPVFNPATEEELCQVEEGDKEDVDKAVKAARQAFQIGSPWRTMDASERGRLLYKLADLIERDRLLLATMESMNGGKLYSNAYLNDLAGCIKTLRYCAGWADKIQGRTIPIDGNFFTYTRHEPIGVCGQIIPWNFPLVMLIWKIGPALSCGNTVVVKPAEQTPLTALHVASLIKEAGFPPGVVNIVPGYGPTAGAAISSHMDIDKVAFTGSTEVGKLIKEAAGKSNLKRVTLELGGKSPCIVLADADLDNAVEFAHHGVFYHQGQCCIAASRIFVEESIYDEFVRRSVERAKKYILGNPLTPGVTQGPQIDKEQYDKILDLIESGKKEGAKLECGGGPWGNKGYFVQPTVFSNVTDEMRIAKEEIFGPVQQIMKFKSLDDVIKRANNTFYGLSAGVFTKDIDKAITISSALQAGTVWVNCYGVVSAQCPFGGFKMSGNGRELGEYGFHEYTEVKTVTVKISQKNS
# Assay: qHTS Assay for Inhibitors of Aldehyde Dehydrogenase 1 (ALDH1A1);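 on activity, negative = inhibition: plate controls were no enzyme wells and a reference inhibitor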
# Details: Purified ALDH1A1, NADH fluorescence, propionaldehyde substrate; series mostly up to 75.3 µM; activity, negative = inhibition: at the top concentration
# Potency means the concentration at half of the fitted maximal effect.
Compound,"activity, negative = inhibition",Potency
CC1(C)C2CCC1(C)C(OC(=O)c1ccc(O)cc1)C2 (stereo unspecified),-5.65%,
O=C(Nc1cccc(NC(=O)N2CCN(c3ccccc3)CC2)c1)N1CCN(c2ccccc2)CC1,-6.69%,
O=C(/C=C/c1ccccc1Cl)Nc1ccc(S(=O)(=O)Nc2ncccn2)cc1,-3.57%,
COc1ccc(CCNCC(O)Cn2ccc3ccccc32)cc1OC (stereo unspecified),3.09%,
CCOC(=O)Cc1cc(=O)[nH]c(=O)[nH]1,9.06%,
CC1(C)C(=O)Nc2ccccc2N1C(=O)COC(=O)Cn1cnc2ccccc2c1=O,-2.55%,
O=C(Nc1ccc(NC(=O)c2ccco2)c(Cl)c1)c1cccc([N+](=O)[O-])c1,7.34%,
CCNC(=O)c1ccc(OCC(=O)Nc2ccc(F)cc2)c(OC)c1,2.14%,
O=C(O)C1C2CC2CN1C(=O)c1ccc(Cl)cc1Cl (stereo unspecified),1.47%,
COc1ccc(N2C(=O)CC(Sc3n[nH]c(-c4ccc(C)cc4)n3)C2=O)cc1 (stereo unspecified),,0.794 µM (active)
CC(OC(=O)CCc1nc(=O)c2ccccc2n1C)C(=O)NCc1ccc2c(c1)OCO2 (stereo unspecified),6.11%,
CC(C)(C)C(=O)/C(C#N)=C/c1ccc(O)cc1,,1.58 µM (active)
COc1cccc(CC(=O)N2CCCC(CCC(=O)N3CCN(c4ccccn4)CC3)C2)c1 (stereo unspecified),2.51%,
CC(C)(C)NC(=O)CN1CCC(NC(=O)C23CC4CC(CC(C4)C2)C3)CC1,-3.43%,
Cc1cc(C)cc(N)c1,,25.1 µM (active)
COc1ccc(Cl)cc1N(CC(=O)N/N=C/c1ccc(OCC(N)=O)cc1)S(C)(=O)=O,3.79%,
COc1cc(C(=O)OCc2ccc([N+](=O)[O-])cc2)cc(OC)c1OC,7.71%,
O=C(N1CCCC1)C12CC3CC(C1)CC(C(=O)N1CCCC1)(C3)C2,-2.48%,
Cc1cc(C)c(C2C3=C(Nc4c2c(C)nn4-c2ccccn2)c2ccccc2C3=O)c(C)c1 (stereo unspecified),-2.06%,
Cc1cc(C)nc(NC(=O)/C=C/c2ccc(Cl)cc2)n1,-2.35%,
COC(=O)Cc1csc(Nc2c(C)n(C)n(-c3ccccc3)c2=O)n1,11.6%,
O=C(COC(=O)c1ccco1)NCc1ccc(Cl)cc1,14.6%,

Compound,"activity, negative = inhibition",Potency
O=C(CCN1CCN(C/C=C/c2ccccc2)CC1)Nc1cccc(F)c1,9.75%,
O=C1NC(=Nc2ccc(Cl)cc2)SC1Cc1cccc(Cl)c1Cl (stereo unspecified),17.6%,
CC(Sc1nnnn1C1CCCCC1)C(=O)O (stereo unspecified),-7.3%,
O=C(C1=C[C@H](C2CC2)C[C@H](OCc2ccc(CO)cc2)O1)N1CCN(Cc2ccccc2)CC1,-3.33%,
COc1ccc(N=Nc2ccc(O)c(P(=O)(c3ccccc3)c3ccccc3)c2)cc1,6.87%,
COc1ccc(-c2nn3c(-c4ccccc4)nnc3s2)cc1OC,,25.1 µM (active)
O=[N+]([O-])c1cc(S(=O)(=O)Nc2cccc(Cl)c2)ccc1N=Nc1c(O)[nH]c2ccccc12,7.9%,
COc1cc(NC(=O)COC(=O)c2cnc(C)cn2)c(C)cc1[N+](=O)[O-],-4.73%,
COc1ccc(CN(Cc2ccc(OC)cc2)C(=O)c2cccs2)cc1,,8.91 µM (active)
CCN(CCCNC(=O)CCn1c(=O)[nH]c2ccsc2c1=O)c1ccccc1,-8.83%,
Cc1cc(C)cc(C(=O)N(CCc2ccccc2)C2=CC3CCC(C2)N3C)c1 (stereo unspecified),8.36%,
Cn1cc(CN2CCCCC2c2ccccn2)c(-c2ccc3c(c2)OCCO3)n1 (stereo unspecified),0.0519%,
CC1(C)C(C=C(Cl)Cl)C1C(=O)N(Cc1ccc(Cl)cc1)C1CCS(=O)(=O)C1 (stereo unspecified),-1.61%,
CN(C)c1ccc(/C=C/C(=O)c2ccc(O)cc2)cc1[N+](=O)[O-],,17.8 µM (active)
CC1CCN(Cc2nc(-c3ccc(Cl)cc3)no2)CC1,0.85%,
O=C1c2ccccc2C(=O)N1c1ccccc1S(=O)C(F)(F)F (stereo unspecified),12.6%,
COc1ccc(NC(=O)CN(C)CC(=O)Nc2cccc(C(F)(F)F)c2)cc1,-9.9%,
CC(C)NC(=S)NN=C1CCCCCCCCCCC1,-4.75%,
Cc1cc(NC(=O)CSc2nc3ccccc3n2CC(C)C)no1,2.17%,
COc1ccc(C(=O)Nc2ccc(N3CCC(C)CC3)cc2)cc1Br,10.6%,
CCO[C@@H]1OC(C(=O)NCc2nc3ccccc3[nH]2)=C[C@H](C2CCCCC2)[C@H]1CCCO,-1.33%,
COc1cc(CN(C)Cc2nc3cc(C(F)(F)F)ccc3c(=O)[nH]2)ccc1OC(F)F,6.49%,

Compound,"activity, negative = inhibition",Potency
CC(CC(=O)O)CC(=O)NNC(=O)c1cccc(Br)c1 (stereo unspecified),14.8%,
CN(C(=O)CC(NC(=O)c1ccccc1)(c1ccccc1)c1ccccc1)c1ccccc1,4.49%,
COC(=O)Cc1ccc(NC(=S)NCc2ccccc2)cc1,1.73%,
Cn1cccc1Cc1nnc(SCC(=O)NCCc2ccccc2)n1-c1ccc(F)cc1,-0.308%,
CCOc1ccc(NC(=O)NNC(=O)c2ccc(Cl)cc2Cl)cc1,3.26%,
Cc1ccccc1NC(=O)CN1C(=O)N/C(=C\c2cccn2-c2cccc(C(=O)O)c2)C1=O,-7.18%,
COC(=O)c1ccc(NC(=O)CSc2nnc(CNc3ccc(OC)cc3)n2C)cc1,,28.2 µM (active)
C/C(=N\NC(=O)c1cccnc1)c1ccc(-c2ccccc2)cc1,17.9%,
Nn1c(Cc2cccc3ccccc23)nnc1SCC(=O)N1CC(=O)Nc2ccccc21,,17.8 µM (active)
O=C(c1cccc(F)c1)N1CCC(O)(c2cccnc2)CC1,-1.82%,
COC(=O)c1ccc(NC(=O)CSc2nnc(Cc3cccn3C)n2-c2ccc(F)cc2)cc1,,22.4 µM (active)
N#CCC(=O)NC(=O)NCC1CC1,,3.98 µM (active) and 1.26 µM (active)
O=C(CN1C(=O)/C(=C\c2ccc(C(F)(F)F)cc2)Sc2ccccc21)NCc1ccco1,-6.97%,
O=C1CCCC(O)=C1N=Nc1ccc2ncsc2c1,,25.1 µM (active)
C(=N/N1CCN(c2ccccc2)CC1)/c1cccs1,4.36%,
CCn1c(SCC(=O)c2ccc3ccccc3c2)nnc1-c1cccs1,-10.3%,
CCCCNC(=O)N1CCN(S(C)(=O)=O)CC1,-0.297%,
CCCN(Cc1cc2cccc(C)c2[nH]c1=O)S(C)(=O)=O,12%,
O=[N+]([O-])c1ccccc1NCc1ccccc1Cl,-2.06%,
O=S(=O)(c1cccc(C(F)(F)F)c1)N1CCN(c2cnccn2)CC1,-3.48%,
Cc1cc(C)c(C#N)c(SCC(=O)Nc2ccccc2)n1,3.06%,
COc1cc(SC#N)ccc1N=Cc1c(C)[nH]n(-c2ccc(C)cc2)c1=O,,0.631 µM (active)

# — PubChem BioAssay AID1030 (National Center for Advancing Translational Sciences (NCATS), 2008)
